A selection: hits, their analogues and other compounds. The true share with any hit is near 2.4%.
CRFR2-BP ag = agonists of CRF-BP/CRF-R2 complex, primary screen, cell-based, HEK293, calcium dye fluorescence, uHTS. calcium dye fluorescence (FLIPR); percent of saturating CRF peptide response. activation, % at 13.2 µM. 350,000 compounds, 0.46% hits. AID 588473, 2011;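 active = activation of at least 50%, plus an integration ratio under a set limit after plate pattern correction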
TMEM16A inh = TMEM16A chloride channel inhibitors, primary screen, cell-based, HTS | Anoctamin-1 (Mus musculus), Q8BHY3 | HEK293 TMEM16A/YFP iodide influx fluorescence, ionomycin | normalized B-score (activity score, 25-100; higher = stronger inhibition) at 10 µM | 310,000 compounds, 1.2% hits | AID 588511, 2011;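 active = ratio plate-corrected score three or more library SD toward inhibition, starting fluorescence score within five deviations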;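 also: score derived from kinetic fluorescence span divided by baseline fluorescence per well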
Target sequence (Q8BHY3 whole entry, looked up): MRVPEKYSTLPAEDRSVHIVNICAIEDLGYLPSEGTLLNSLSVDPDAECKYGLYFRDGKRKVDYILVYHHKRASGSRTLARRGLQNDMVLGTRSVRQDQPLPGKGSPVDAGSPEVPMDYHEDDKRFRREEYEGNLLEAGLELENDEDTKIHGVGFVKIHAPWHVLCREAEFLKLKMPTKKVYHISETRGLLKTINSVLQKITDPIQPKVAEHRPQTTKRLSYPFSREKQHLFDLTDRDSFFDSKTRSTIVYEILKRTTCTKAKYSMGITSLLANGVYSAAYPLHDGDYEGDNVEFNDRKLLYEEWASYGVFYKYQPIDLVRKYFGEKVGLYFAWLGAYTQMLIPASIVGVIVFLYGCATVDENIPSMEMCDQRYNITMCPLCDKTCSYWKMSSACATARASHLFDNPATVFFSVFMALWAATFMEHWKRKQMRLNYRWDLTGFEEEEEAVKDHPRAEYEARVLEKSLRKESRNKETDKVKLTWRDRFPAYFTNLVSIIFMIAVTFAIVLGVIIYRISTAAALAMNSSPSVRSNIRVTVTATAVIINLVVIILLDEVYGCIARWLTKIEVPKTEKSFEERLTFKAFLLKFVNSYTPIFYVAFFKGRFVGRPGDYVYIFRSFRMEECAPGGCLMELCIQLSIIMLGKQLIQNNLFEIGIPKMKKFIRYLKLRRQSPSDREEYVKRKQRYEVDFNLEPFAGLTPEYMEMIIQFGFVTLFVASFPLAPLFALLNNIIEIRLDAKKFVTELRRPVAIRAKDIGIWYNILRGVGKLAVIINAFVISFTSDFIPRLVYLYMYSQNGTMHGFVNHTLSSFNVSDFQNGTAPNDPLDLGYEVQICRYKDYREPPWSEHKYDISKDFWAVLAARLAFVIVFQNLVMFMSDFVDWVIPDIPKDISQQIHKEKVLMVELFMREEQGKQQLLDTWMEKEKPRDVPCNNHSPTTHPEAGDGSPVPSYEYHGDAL
CRFR2-BP antag = antagonists of CRF-BP/CRF-R2 complex, primary screen, cell-based, HEK293, calcium dye fluorescence, uHTS; 350,000 compounds, 0.59% hits; AID 588475, 2011; inhibition, % at 11.8 µM; CRF-induced calcium fluorescence;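 active = inhibition of the ligand-induced calcium signal above about 50% at the single tested concentration, limit read from the data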
ANO1 activ = TMEM16A chloride channel activators or potentiators, primary screen, cell-based, HTS. B-score at 10 µM. HEK293 TMEM16A/YFP-H148Q/I152L, iodide quench fluorescence; active compounds read low. 340,000 compounds, 0.3% hits;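 active = fluorescence-ratio B-score plate-corrected deviation score at least 3 library SD below zero, with starting fluorescence score within 5 deviations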;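 also: channel opened by trigger with iodide after compound preincubation; score built on the fluorescence ratio of max minus min over baseline; more negative score means more quench and so TMEM16A activation or potentiation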
cardiac RTF act = cardiac RTF calcium sensitivity activators, primary screen, biochemical, IANBD-TnC fluorescence, EC20 calcium; activation, % at 7.2 µM; 340,000 compounds, 0.24% hits; IANBD-labeled TnC RTF fluorescence at EC20 calcium; 0% EC20 calcium, 100% full calcium; Troponin I, cardiac muscle (Homo sapiens) + Troponin T, cardiac muscle (Homo sapiens) + …; AID 493008, 2010;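 active = activation above the mean over all tested compounds plus 3 SD, cut at about 30% in these data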;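 also: rise in fluorescence read as greater calcium sensitivity of cardiac thin filaments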
Cardiac RTF inh = cardiac RTF calcium sensitivity inhibitors, primary screen, biochemical, IANBD-TnC fluorescence, EC70 calcium. IANBD-labeled cardiac RTF, Ca2+ fluorescence. AID 493244, 2011. 340,000 compounds, 0.12% hits. inhibition, % at 7.15 µM;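 active = inhibition above the mean inhibition of all tested compounds plus 3 SD, cut at about 17% in these data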;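 also: assay run at fixed EC70 calcium of 1.6 mM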
RTF inh confirm = cardiac RTF calcium sensitivity inhibitors, confirmation, biochemical, fluorescence readout; shares compounds with Cardiac RTF inh; reconstituted cardiac thin filaments; inhibition, % at 7.15 µM; 360 compounds, 8% hits; AID 504635, 2011; in the data active = inhibition above about 18%
Of the large screens only hits and unclear results are named; the others gave an inactive call (follow-up assays come after a bar, where shown); ! = not confirmed by another sample.

CC(C)Cn1c(/C=C/c2ccco2)nc2ccccc21	Cardiac RTF inh 18 | RTF inh confirm inactive
O=C1CSC(c2cccc([N+](=O)[O-])c2)N1c1c(F)cccc1F (configuration not stated)	Cardiac RTF inh 22 | RTF inh confirm inactive
CCOc1ccc(NC(=O)CN(C)C(=O)c2ccc(OCC(=O)N3CCOCC3)c(OC)c2)cc1OCC	none (no result: TMEM16A inh)
c1ccc(Cc2nnc(-c3ccccc3)o2)cc1	ANO1 activ -6.8, Cardiac RTF inh 17 | RTF inh confirm inactive
Cc1cccc(NC(=O)CCSc2ccccn2)c1	Cardiac RTF inh 18.0 | RTF inh confirm inactive
O=C(CN1C(=O)/C(=C\c2ccco2)SC1=S)Nc1ccc(O)cc1C(=O)O	Cardiac RTF inh 17.7 | RTF inh confirm inactive
CC1CCCN(c2nc3ccccc3nc2C(C#N)S(=O)(=O)c2cccs2)C1 (configuration not stated)	none
CC(OC(=O)c1ccc2c(c1)OCO2)C(=O)NC1CCCCC1C (configuration not stated)	none (no result: TMEM16A inh)
COC(=O)c1c(-c2ccc3ccccc3c2)csc1NC(=O)Cc1ccc(OC)c(OC)c1	none
O=C(OCC1CC(c2ccccc2)=NO1)c1ccc(Br)cc1 (configuration not stated)	Cardiac RTF inh 17.9 | RTF inh confirm inactive
O=C(CCCN1C(=O)/C(=C\c2ccccc2)SC1=S)N1CCOCC1	none (no result: TMEM16A inh)
Cc1cccc(NC(=O)c2cnn(C)c2)c1C	Cardiac RTF inh 17.3 | RTF inh confirm inactive
CCN(CC)S(=O)(=O)c1ccc(N/N=C/c2ccccc2OCC(=O)O)c([N+](=O)[O-])c1	Cardiac RTF inh 19 | RTF inh confirm inactive
NNC(=O)c1ccc(COc2ccc3c(c2)CCC3)cc1	Cardiac RTF inh 17 | RTF inh confirm inactive
COc1cc(/C=C2\SC(=S)N(c3cccnc3)C2=O)ccc1O	Cardiac RTF inh 19.5 | RTF inh confirm inactive
O=C(O)c1cc(O)c2c(c1)[C@H]([C@H]1c3cc(C(=O)O)cc(O)c3C(=O)c3c(O[C@@H]4O[C@H](CO)[C@@H](O)[C@H](O)[C@H]4O)cccc31)c1cccc(OC3O[C@H](CO)[C@@H](O)[C@H](O)[C@H]3O)c1C2=O (some centres not stated)	Cardiac RTF inh 53.4 | RTF inh confirm 101.8
C=CCNC(=O)c1onc(CSc2ccccc2)c1C(=O)O	none
CCOC(=O)c1sc(NC(=O)c2c(CC)noc2C)nc1C	none (no result: TMEM16A inh)
Cc1ccc(S(=O)(=O)NCC2(c3ccccc3)CCOCC2)cc1	none
COc1ccc(C2c3ccc(O)cc3Oc3ncn(CCN4CCOCC4)c(=N)c32)cc1OC (configuration not stated)	none
O=C(NC1CCN(C(=O)C2CCCCC2)CC1)c1ccccc1	none
c1cnc2c(c1)ccc1cccnc12	Cardiac RTF inh 18! | RTF inh confirm inactive
O=[N+]([O-])c1ccc(O)c(P(=O)(c2ccccc2)c2ccccc2)c1	none
CCC1(O)CC(C(=O)OC)=NN1C(=O)c1ccccc1 (configuration not stated)	none
N#CC(c1nc2ccccc2nc1N1CCOCC1)S(=O)(=O)c1ccccc1 (configuration not stated)	none
CCCCN1C(=O)C(CC(=O)NC2CC2)CC(C(=O)N(CC)CC)=C1C (configuration not stated)	none (no result: TMEM16A inh, ANO1 activ, cardiac RTF act, Cardiac RTF inh)
CN(Cc1cn(-c2ccccc2)nc1-c1ccc(F)cc1)C(=O)CCC(=O)O	Cardiac RTF inh 17 | RTF inh confirm inactive
Nc1ncnc2oc(-c3ccco3)c(-c3ccco3)c12	Cardiac RTF inh 58.4 | RTF inh confirm inactive
CCN(CC)C(=O)c1[nH]cnc1C(=O)N[C@H](C)c1ccccc1	none (no result: TMEM16A inh)
CCCCN(C)CCC(=O)Nc1ccc(F)c(F)c1	Cardiac RTF inh 17.1 | RTF inh confirm inactive
Cn1c(CNC(=O)CNC(=O)c2cccc(F)c2)cc(=O)n(C)c1=O	none
CCc1nnc(NC(=O)OCc2ccccc2)s1	Cardiac RTF inh 17 | RTF inh confirm inactive
O=C(c1ccc(Cl)cc1)c1cnc2ccccn12	Cardiac RTF inh 18 | RTF inh confirm inactive
COc1cc(/C=C2\SC(=S)N(C(C(=O)O)c3ccccc3)C2=O)cc(OC)c1OC (configuration not stated)	Cardiac RTF inh 28 | RTF inh confirm inactive
Cc1cc(C)nc(/N=C(\N)Nc2ccc(S(=O)(=O)O)cc2)n1	none (no result: TMEM16A inh, cardiac RTF act, Cardiac RTF inh)
Cc1ccc(C)c(NC(=S)NCCSc2ccc(Cl)cc2)c1	none
Cc1ccc(NC(=O)Cn2nnc3ccccc3c2=O)cc1C	Cardiac RTF inh 18 | RTF inh confirm inactive
Cn1c(Oc2ccc(F)cc2)c(C=O)c2ccccc21	none
CC1(C)CC(=O)C2=C(C1)N(Cc1ccco1)C(=O)NC2(C(F)(F)F)C(F)(F)F	Cardiac RTF inh 18 | RTF inh confirm inactive
COc1ccccc1NS(=O)(=O)c1cc(NC(=O)c2sccc2C)ccc1N1CCCC1	Cardiac RTF inh 24.9 | RTF inh confirm inactive
N#Cc1ccccc1OCC(=O)N1CCN(S(=O)(=O)c2ccc(Cl)cc2)CC1	none (no result: TMEM16A inh)
CCc1ccc([C@@H]2C[C@H]3CN(Cc4ccccc4OC)C(=O)[C@]34CCCN24)cc1	Cardiac RTF inh 55 | RTF inh confirm inactive
Cc1ccc(-n2c(SCc3ccc(C(=O)O)cc3)nnc2-c2ccncc2)cc1	none
Fc1ccc([C@@H]2CCNC[C@H]2COc2ccc3c(c2)OCO3)cc1	Cardiac RTF inh 20! | RTF inh confirm inactive
CCn1cnc2cc(NCc3ccc(C)cc3)ccc21	none
COc1ccccc1NC(=O)c1ccc(S(=O)(=O)NCc2ccco2)cc1	none
Cc1ccccc1N1CCN(C2=NC(=O)/C(=C\c3cccs3)S2)CC1	Cardiac RTF inh 18.9 | RTF inh confirm inactive
O=C1/C(=C/C=C/c2ccco2)SC(=S)N1NS(=O)(=O)c1ccccc1	Cardiac RTF inh 71.1 | RTF inh confirm inactive
